# Several values for one entry are separate records, joined by “and”; a condition that tells them apart may be missing. Identical values can stand only once. Activity calls are given as the source filed them. Unless noted, no stated cut-off is given here; in the data, active means inhibition above about 80%; inactive means the rest.
# Key:
# [1] = target: NAD(+) hydrolase SARM1 (Homo sapiens) (UniProt Q6SZW1); experiment: blocking NAD cleavage by SARM1 SAM-TIR – cell lysate, NAD-Glo luminescence (AID 1508614;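 active means compound whose remaining NAD level is above about 45 nM, limit read from the data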); conditions: SAM-TIR HEK293T lysate NADase, at 1 µM, stronger effect = higher value
# [2] = target: Mitogen-activated protein kinase 7 (Homo sapiens) (UniProt Q13164); experiment: Gal4-ERK5 driven luciferase induction – cell-based, HTS, primary screen (AID 1508626;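 active means luciferase signal above three times the same-plate solvent-only control wells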;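 further: luciferase driven by Gal4-ERK5 fusion binding five Gal4 sites before minimal TATA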); conditions: HeLa Gal4-ERK5 transactivation, 18 h, at 5 µM, stronger effect = higher value
# [3] = growth inhibition, single agent or in combination, cell-based, chromothripsis tumors, cisplatin or BGB combos (AID 1671449); conditions: LFS_MB_P medulloblastoma cells;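 further: cells exposed for 96 hours; 0% = vehicle DMSO and 100% = killing by high DMSO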
# [4] = growth inhibition, single agent and combos, cell-based, chromothripsis tumors, cisplatin or BGB combos (AID 1671450); conditions: HDN33 neuroblastoma cells, stronger effect = higher value;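 further: cells exposed to compound for four days; 0% = vehicle DMSO and 100% = cell killing by high DMSO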
# [5] = growth inhibition, single agents and combos, ICB984, cell-based, cisplatin or BGB combos, synergistic combos for chromothripsis tumors (AID 1671451; call rule not given here;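 further: cells exposed for 96 hours before readout; 0% = vehicle DMSO and 100% = killing by high DMSO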); conditions: ICB984 medulloblastoma cells, drug combinations, stronger effect = higher value
# [6] = growth inhibition, single agents and combos, LFS_MB_1R, cell-based, cisplatin or BGB combos, synergistic combos for chromothripsis tumors (AID 1671452); conditions: LFS_MB_1R medulloblastoma cells, stronger effect = higher value;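 further: cells exposed for 96 hours before readout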
# [7] = growth inhibition, single agents and combos, HTB85, cell-based, BGB or cisplatin IC20 combos, synergistic combos for chromothripsis tumors (AID 1671453); conditions: HTB85 osteosarcoma cells, drug combinations, stronger effect = higher value;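 further: cells exposed for 96 hours before readout; 0% = vehicle DMSO and 100% = high DMSO killing control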
# [8] = growth inhibition, single agents and combos, CRL2098, cell-based, BGB or cisplatin IC20 combos, synergistic combos for chromothripsis tumors (AID 1671454); conditions: CRL2098 osteosarcoma cells, drug combinations, stronger effect = higher value;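 further: cells exposed for 96 h before readout; 0% = vehicle DMSO and 100% = killing by high DMSO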
# [9] = growth inhibition, single agents and combos, HD-MB03, cell-based, BGB or cisplatin IC20 combos, synergistic combos for chromothripsis tumors (AID 1671455; in the data active means inhibition above about 83%;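 further: 0% = vehicle DMSO and 100% = high DMSO as cytotoxic control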); conditions: HD-MB03 medulloblastoma cells, stronger effect = higher value
# [10] = growth inhibition, single agents and combos, UWB1.289, cell-based, BGB or cisplatin combos, synergistic combos for chromothripsis tumors (AID 1671456); conditions: UWB1.289 ovarian carcinoma cells, stronger effect = higher value;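 further: cells exposed to compound for four days; 0% = vehicle DMSO and 100% = killing by high DMSO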
# [11] = growth inhibition, single agents and combos, LFS_MB_2R, cell-based, cisplatin combos, synergistic combos for chromothripsis tumors (AID 1671457); conditions: LFS_MB_2R medulloblastoma cells, stronger effect = higher value;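 further: cells exposed to compound for four days before readout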
# [12] = growth inhibition, MDA-MB-436, cell-based, BGB or cisplatin combos, synergistic combos for chromothripsis tumors (AID 1671458; call rule not given here;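 further: cells exposed for 96 hours; 0% = vehicle DMSO and 100% = killing by high DMSO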); conditions: MDA-MB-436 breast carcinoma growth inhibition, drug combinations, stronger effect = higher value
# [13] = UWB1.289_BRCA1 ovarian cancer growth, cell-based, BGB or cisplatin combinations (AID 1671459); conditions: UWB1.289 BRCA1 ovarian carcinoma, drug combinations, stronger effect = higher value
# [14] = drug combination toxicity in non-malignant astrocytes – cell-based, BGB or cisplatin IC20 combos, cytotoxicity control for chromothriptic childhood tumor combination screen (AID 1671460); conditions: Human astrocytes, viability inhibition, drug combinations, at 0.5 µM, stronger effect = higher value;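 further: cells exposed to compounds for 96 hours before viability readout; 0% = vehicle and 100% = killing control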
# [15] = BT084 cell growth, single and combined drugs, ICGC_MB145, cisplatin and BGB IC40 combos (AID 1671461); conditions: BT084 medulloblastoma cells, drug combinations, stronger effect = higher value;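 further: cells exposed to drugs for 96 hours; 0% = vehicle DMSO and 100% = high DMSO full killing control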
# [16] = RCMB18 cell growth, single agent and combined, cisplatin and BGB IC40 combos (AID 1671462); conditions: RCMB18 medulloblastoma cells, stronger effect = higher value;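 further: cells exposed to compound for four days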
# [17] = CRL1545 cell growth, single agent and combined, cisplatin and BGB IC20 combos (AID 1671464); conditions: CRL1545 osteosarcoma cells, stronger effect = higher value;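 further: cells exposed to compound for 96 hours before readout; 0% = vehicle DMSO and 100% = high DMSO killing control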
# [18] = measured here: combination with BGB IC40, at 0.05 µM
# [19] = measured here: with BGB IC20 combination, at 0.5 µM
# [20] = measured here: with cisplatin IC20 combination, at 0.5 µM
# [21] = measured here: combination with cisplatin, at 0.5 µM
# [22] = measured here: combination with cisplatin, at 5 µM
# Chain of NAD(+) hydrolase SARM1 (Homo sapiens) (Q6SZW1 whole entry, looked up, the tested form may be a part): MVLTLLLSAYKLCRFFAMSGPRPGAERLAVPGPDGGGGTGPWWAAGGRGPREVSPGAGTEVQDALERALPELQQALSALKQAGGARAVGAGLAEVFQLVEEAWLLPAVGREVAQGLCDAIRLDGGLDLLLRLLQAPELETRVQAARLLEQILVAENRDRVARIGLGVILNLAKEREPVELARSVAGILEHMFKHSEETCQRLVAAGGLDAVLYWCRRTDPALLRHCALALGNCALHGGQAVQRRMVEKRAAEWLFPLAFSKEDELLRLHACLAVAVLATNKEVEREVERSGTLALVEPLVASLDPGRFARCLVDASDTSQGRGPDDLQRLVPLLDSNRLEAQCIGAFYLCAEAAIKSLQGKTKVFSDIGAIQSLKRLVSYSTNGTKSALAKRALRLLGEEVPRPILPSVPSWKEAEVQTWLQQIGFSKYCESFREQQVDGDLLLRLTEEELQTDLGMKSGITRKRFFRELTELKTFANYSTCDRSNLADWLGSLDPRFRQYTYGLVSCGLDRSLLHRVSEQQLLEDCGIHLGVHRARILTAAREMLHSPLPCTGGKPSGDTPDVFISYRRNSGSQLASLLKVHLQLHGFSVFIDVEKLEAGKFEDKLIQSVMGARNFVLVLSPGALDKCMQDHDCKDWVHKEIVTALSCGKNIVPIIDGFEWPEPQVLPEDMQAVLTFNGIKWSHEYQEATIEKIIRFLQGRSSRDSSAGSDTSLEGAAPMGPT
# Chain of Mitogen-activated protein kinase 7 (Homo sapiens) (Q13164 whole entry, looked up, the tested form may be a part): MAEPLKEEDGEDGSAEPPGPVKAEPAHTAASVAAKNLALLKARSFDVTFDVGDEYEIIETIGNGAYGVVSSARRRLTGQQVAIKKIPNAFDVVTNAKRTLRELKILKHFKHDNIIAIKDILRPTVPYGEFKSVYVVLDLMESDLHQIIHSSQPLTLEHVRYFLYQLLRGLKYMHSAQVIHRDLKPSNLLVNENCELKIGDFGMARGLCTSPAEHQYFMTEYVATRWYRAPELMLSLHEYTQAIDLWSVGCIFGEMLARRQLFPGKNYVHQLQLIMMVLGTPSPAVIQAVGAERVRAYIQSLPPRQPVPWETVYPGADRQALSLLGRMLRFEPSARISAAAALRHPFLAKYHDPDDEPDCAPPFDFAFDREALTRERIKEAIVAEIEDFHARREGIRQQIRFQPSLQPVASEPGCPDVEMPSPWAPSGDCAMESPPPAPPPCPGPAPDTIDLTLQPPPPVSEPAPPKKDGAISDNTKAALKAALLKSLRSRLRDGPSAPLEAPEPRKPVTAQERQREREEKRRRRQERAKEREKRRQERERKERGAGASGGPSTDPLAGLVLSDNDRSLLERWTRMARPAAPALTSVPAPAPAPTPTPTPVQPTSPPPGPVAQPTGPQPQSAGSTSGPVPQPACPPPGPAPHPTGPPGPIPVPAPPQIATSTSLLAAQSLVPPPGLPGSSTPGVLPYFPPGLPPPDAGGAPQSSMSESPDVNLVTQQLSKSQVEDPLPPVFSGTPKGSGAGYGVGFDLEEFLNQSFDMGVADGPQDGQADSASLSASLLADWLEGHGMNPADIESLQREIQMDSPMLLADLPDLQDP
smiles,measurement,setting,value
S=P(N1CC1)(N1CC1)N1CC1,remaining NAD,[1],10 nM (inactive)
same,luciferase signal,[2],40 AU (inactive)
same,inhibition,"[3]; at 0.5 µM, stronger effect = higher value",-23.2% (inactive) and -26.3% (inactive)
same,inhibition,"[3]; measured here: combination with BGB IC20, at 0.005 µM",4.28% and -9.96%
same,inhibition,"[3]; measured here: combination with BGB IC40, at 0.005 µM",-18.6% and -23.3%
same,inhibition,[3]; [18],-9.26% and -20.5%
same,inhibition,"[3]; measured here: combination with cisplatin, at 0.5 µM, stronger effect = higher value",-29.9% and -42.7%
same,inhibition,"[3]; measured here: combination with cisplatin, at 5 µM, stronger effect = higher value",-29% and -10.5%
same,inhibition,"[4]; BGB combo, at 5 µM",10.9% and 17%
same,inhibition,[4]; at 0.5 µM,-22.8% (inactive) and -4.61% (inactive)
same,inhibition,"[4]; cisplatin combo, at 5 µM",-33.8% and -6.48%
same,inhibition,[4]; [19],-8.9% and -5.09%
same,inhibition,[4]; [20],-36% and 8.65%
same,inhibition,"[4]; single agent, at 5 µM",-17.8% and -15.5%
same,inhibition,"[5]; BGB IC20 combo, at 0.005 µM",-28.8% and -30.2%
same,inhibition,"[5]; BGB IC40 combo, at 0.005 µM",-42.6% and -1.02%
same,inhibition,"[5]; BGB IC40 combo, at 0.05 µM",-71.3% and -1.28%
same,inhibition,[5]; at 0.5 µM,-28.5% (inactive) and -18.4% (inactive)
same,inhibition,"[5]; cisplatin combo, at 0.05 µM",-78.1% and -1.28%
same,inhibition,"[5]; cisplatin combo, at 0.5 µM",-36.2% and -27%
same,inhibition,"[5]; cisplatin combo, at 5 µM",-39.5% and -6.98%
same,inhibition,"[5]; measured here: 5 uM single agent, at 5 µM",-8.68% and -10.4%
same,inhibition,[6]; at 0.5 µM,-9.66% (inactive) and -3.23% (inactive)
same,inhibition,[6]; [18],-28.2% and 8.25%
same,inhibition,[6]; [21],-26.8% and 11.1%
same,inhibition,[6]; [22],-75% and -8.13%
same,inhibition,[7]; at 0.5 µM,-27.7% (inactive) and -19.6% (inactive)
same,inhibition,"[7]; measured here: with BGB IC20, at 0.5 µM",-28% and -46.5%
same,inhibition,"[7]; measured here: with BGB IC20, at 5 µM",12.6% and 4.5%
same,inhibition,"[7]; measured here: with cisplatin IC20, at 0.5 µM",-41.1% and -12.7%
same,inhibition,"[7]; measured here: with cisplatin IC20, at 5 µM",-24.2% and -0.841%
same,inhibition,"[7]; single agent, at 5 µM",-13.2% and -18.3%
same,inhibition,[8]; at 0.5 µM,-50.3% (inactive) and -34.6% (inactive)
same,inhibition,"[8]; measured here: combination with BGB at IC20, at 0.5 µM",-22.9% and -20.1%
same,inhibition,"[8]; measured here: combination with cisplatin at IC20, at 0.5 µM",-36.2% and -49.4%
same,inhibition,[9]; at 0.5 µM,-12.6% (inactive) and -4.94% (inactive)
same,inhibition,"[9]; measured here: combo with BGB at IC20, at 0.5 µM",-12.8% and -2.1%
same,inhibition,"[9]; measured here: combo with cisplatin at IC20, at 0.5 µM",-11.1% and -9.72%
same,inhibition,[10]; at 0.5 µM,-18.2% (inactive) and 3.65% (inactive)
same,inhibition,"[10]; measured here: inhibition with BGB combination, at 0.05 µM",-11.2% and -17.2%
same,inhibition,"[10]; measured here: inhibition with cisplatin combination, at 0.05 µM",-30.7% and -4.4%
same,inhibition,[11]; at 0.5 µM,-6.41% (inactive) and -22.2% (inactive)
same,inhibition,[11]; [21],-11.5% and -15%
same,inhibition,[11]; [22],6.16% and -16.8%
same,inhibition,[12]; at 0.5 µM,3.12% (inactive) and -15.6% (inactive)
same,inhibition,"[12]; measured here: BGB combination, at 0.5 µM",5.95% and -18.7%
same,inhibition,"[12]; measured here: BGB combination, at 5 µM",29.4% and 17.8%
same,inhibition,"[12]; measured here: cisplatin combination, at 0.5 µM",-1.16% and -30.9%
same,inhibition,"[12]; measured here: cisplatin combination, at 5 µM",28.2% and 9.67%
same,inhibition,"[13]; BGB combination, concentration series, at 5 µM",4.52% and 17.6%
same,inhibition,[13]; at 0.5 µM,-8.8% (inactive) and -2.14% (inactive)
same,inhibition,"[13]; cisplatin combination, concentration series, at 5 µM",2.09% and 16%
same,inhibition,[14],-9.07% (inactive) and -1.79% (inactive)
same,inhibition,[14]; measured here: combo with BGB IC20,3.46% and -2.7%
same,inhibition,[14]; measured here: combo with cisplatin IC20,-14.4% and -11.6%
same,inhibition,[15]; at 0.5 µM,0.706% (inactive) and -3.22% (inactive)
same,inhibition,"[15]; cisplatin combination, at 0.5 µM",-14.4% and 6.01%
same,inhibition,"[15]; cisplatin combination, at 5 µM",-20% and -51.6%
same,inhibition,"[15]; measured here: BGB IC40 combination 0.05 uM, at 0.05 µM",-8.78% and -15.6%
same,inhibition,"[15]; single agent, at 5 µM",-22.6% and -19.6%
same,inhibition,[16]; at 0.5 µM,-6.9% (inactive) and -9.28% (inactive)
same,inhibition,"[16]; cisplatin combo, at 5 µM",-6.08% and -6.23%
same,inhibition,"[16]; measured here: BGB IC40 combination, at 0.05 µM",-9.84% and -6.48%
same,inhibition,[16]; [21],-21.1% and 0.266%
same,inhibition,"[16]; single agent, at 5 µM",-45.9% and -29.6%
same,inhibition,[17]; at 0.5 µM,-18.6% (inactive) and -31% (inactive)
same,inhibition,[17]; [19],7.82% and -2.28%
same,inhibition,[17]; [20],-31.7% and -45.4%
same,inhibition,"[17]; single agent, at 0.05 µM",-43.5% and 4.65%
same,inhibition,"[17]; single agent, at 5 µM",-38.5% and 10.3%

# Reference: PubChem BioAssay
